This passage reports INHIBITION results from ChEMBL document CHEMBL4513216, “Probing the Open Global Health Chemical Diversity Library for Multistage-Active Starting Points for Next-Generation Antimalarials” (ACS Infect Dis, 2020).

The whole screen tested about 69,000 compounds, of which about 8,600 (12%) showed an effect of 50% or more. The entries come from a sample that favours strong results as a whole.

This experiment has as its system Plasmodium berghei. The experiment can be described thus: Screen against P. berghei liver stage (PbLuc), transformed with Luciferase, at 10uM. The conditions noted are these: tested at 10 uM. It counts as functional, HepG2.
In the case of `CS(=O)(=O)NCC1CCCCN1C(=O)c1ccc(Br)s1` (stereo not drawn), the INHIBITION was determined as -50.5%.
Turning to `COc1ccc(CNCC2CN(C3CC3)CCO2)cc1C` (stereo not drawn), the INHIBITION is listed as 10.2%.
In the case of `CC(C)C[C@@H](CO)n1cc(-c2cnc(-c3ccco3)nc2)nn1`, the INHIBITION came out at -6.83%.
To `CCc1nnsc1C(=O)N(C)Cc1nnc2n1CCC2` belongs 22.9%.
To `CCN(CC)CC1CN(Cc2ccco2)Cc2nccn2C1` (stereo not drawn) belongs -33.9%; to `O=C(CCn1cccc1)N1CCc2[nH]nc(COc3ccccc3)c2C1`, 34.7%; to `Cc1csc2c(N3CCNC(C(=O)N4CCCC4)C3)ncnc12` (stereo not drawn), -10.1%.
Consider `Fc1cccnc1OC[C@@]12CCO[C@@H]1CCN(CC1CCOCC1)C2`, for which the INHIBITION stood at -17.7%.
With `CC(C)CNC(=O)CN(CC(=O)NCC(C)C)S(C)(=O)=O` the figure was 37.4%; with `COc1ccc(C)cc1CN(C)CC(N)=O`, -33.4%; with `Cc1ccc(CN2CCn3cc(CN(C)Cc4ccco4)nc3C2)o1`, -3.16%.
With `CCOc1cc([C@@H]2N[C@H](c3nccs3)Cc3ccsc32)ccc1OC` the figure was 25.05%; with `CCC(=O)N1CCCC1c1nccnc1Nc1ncccn1` (stereo not drawn), 42.6%.
Consider `NC(=O)NC(=O)C(c1ccccc1)N1CCN(Cc2ccccc2)CC1` (stereo not drawn), for which the INHIBITION is on record as 24%.
Consider `CCOc1ccnc(NCc2nc(C)cc(=O)[nH]2)n1`, for which the INHIBITION was 27.8%.
Turning to `Nc1cc(CCC2CN(Cc3ccc4cc[nH]c4c3)CCO2)ccn1` (stereo not drawn), the INHIBITION was 78.2%.
On to `Cc1nc(C)c(C(=O)NCCNc2ncccc2C(F)(F)F)s1`, for which the INHIBITION came out at -36.3%.
For the molecule `Cc1nc(C)c(S(=O)(=O)NC(=O)c2ccsc2)s1`, the INHIBITION is given as 21.8%.
Regarding `c1ccc(CCNc2cccc(C3CCCNC3)n2)cc1` (stereo not drawn), the INHIBITION was determined as 34%.
With `CN1CCOC(CNCc2cccc(OCC(F)(F)F)c2)C1` (stereo not drawn) the figure was 21.7%.
To `O=C1NCCN2CCN(C(=O)NCCc3ccccc3)CC12` (stereo not drawn) belongs 61.1%; to `Cc1ccc(C(=O)N2C[C@H]3CCCC(OCc4cccnc4)[C@H]3C2)cn1` (stereo partly drawn), 27.6%; to `CCc1noc(-c2cccc(NC(=O)C(C)(C)C)c2)n1`, 32.5%.
Take `O=C(Cn1ccc2ccccc21)NCc1cc(N2CCOCC2)ncn1`: the INHIBITION is given as 12.8%.
To `CC(C)c1cc(C(=O)NCCc2nc(-c3cccnc3)n[nH]2)[nH]n1` belongs 12.365%; to `Cc1ccc(-c2ncc(C(=O)N3CCCN4CCC[C@H]4C3)c(O)n2)cc1`, 15.2%; to `COc1cccc2cc(CNC(=O)N3CCC(N4CCCC4)C3)oc12` (stereo not drawn), 54.4%.
To `CC(C)(C)C(O)CN1CCN(C(=O)c2cccc3[nH]ncc23)CC1` (stereo not drawn) belongs 69.8%; to `O=C(COCc1nc(-c2ccncc2)no1)N1CCCC1`, 16.8%.
To `O=S1(=O)COCCN1Cc1ccc(Cl)c(Cl)c1` belongs -12.5%.
For `Cc1ccccc1-n1cc(-c2ccnc(N3CCCC(O)C3)n2)cn1` (stereo not drawn), the INHIBITION is reported as 3.06%.
Regarding `CC(C)Nc1nc2c(c(NC3CC3)n1)CN(C(=O)Cc1ccsc1)CC2`, the INHIBITION was determined as 83.7%.
To `COc1ccc(CCN2C(=O)O[C@@H]3CN(C)C[C@@H]32)cc1` belongs 51.2%; to `COc1ccccc1-n1nc(-c2ccco2)n(CC(=O)NC(C)C)c1=O`, 45.6%; to `CN(C)CCOCc1nnc2n1CCN(CC1CC1)CC2`, 36.2%.
On to `CCc1nc(CCn2ccnc2-c2nccn2C)no1`, for which the INHIBITION was 65.6%.
With `O=C(c1cscn1)N1CCC2(COc3ncccc3S(=O)(=O)N2)C1` (stereo not drawn) the figure was 48.2%.
As to `O=C(c1ccc[nH]1)N1CCCn2c(CN3CCCCC3)nnc2C1`, the INHIBITION worked out at 42.1%.
To `CCn1cc(-n2cc3nc(N(C)C)[nH]cc-3c2=O)cn1` belongs -13%; to `CC[C@@H]1N(Cc2ccco2)CCC[C@]12CCC(=O)N2C`, 6.27%.
Consider `CC(c1cccc(Cl)c1)N(C)Cc1nc2c(cnn2C)c(=O)[nH]1` (stereo not drawn), for which the INHIBITION was determined as 15.32%.
In the case of `N#CC1(C(=O)N2CCCN(c3nccs3)CC2)CCCC1`, the INHIBITION is on record as 7.305%.
With `CNc1cncc(C2CCN(C(=O)c3cnco3)CC2)n1` the figure was 8.53%; with `Cc1ccc(S(=O)(=O)N2C[C@H]3C[C@H](NC(=O)C(C)C)[C@H]3C2)cc1`, 19.6%; with `CC(=O)N(Cc1noc(C)n1)C1CCN(Cc2ccccn2)C1` (stereo not drawn), -39.7%.
Regarding `O=C(NCC1CCOCC1)[C@H]1C[C@@H]2CCN(Cc3ccncc3)C[C@@H]2O1`, the INHIBITION turned out to be 10%.
With `CN(C)CC(=O)N1CCc2ncnc(-c3ccoc3)c2CC1` the figure was 23.1%; with `Cc1ccnc(NCCSc2nccn2C)n1`, 65.6%.
To `O=C1CC2(CCN(Cc3ccncc3)C2)CN1c1cccc(F)c1` (stereo not drawn) belongs -11.6%.
With `Cn1cc(CN2C[C@@H]3COC[C@H](C(=O)Nc4cccnc4)[C@@H]3C2)cn1` the figure was 0.542%; with `O=C(CCCc1cn[nH]c1)N1C[C@@H](CN2CCOCC2)[C@@H](CO)C1`, 2.3%; with `CCC1CN(CC(=O)NCCN2CCCCCC2)c2ccccc2S1` (stereo not drawn), 0.87%.
In the case of `c1cncc(-c2noc(CNCC3CCCN3c3cccnn3)n2)c1` (stereo not drawn), the INHIBITION worked out at -7.81%.
With `CN(C)C(CNC(=O)c1[nH]nc(C2CC2)c1Br)C1CC1` (stereo not drawn) the figure was -4.15%; with `CCN1CC(C(=O)NCc2ccnc(-n3cccn3)c2)CC1=O` (stereo not drawn), -12.33%; with `CN1CCN(S(=O)(=O)c2cccc(C#N)c2)c2ccc(F)cc21`, 62.4%.
As for `CN(CC(=O)N1CCCCC1c1nc(C(C)(C)C)cs1)C1CC1` (stereo not drawn), the INHIBITION was found to be -19.9%.
In the case of `CCn1cc(S(=O)(=O)N2CCC(C3CCCCN(C)C3=O)CC2)c(C)n1` (stereo not drawn), the INHIBITION was 37.1%.
With `Cc1csc(CNC(=O)CCCc2cccs2)n1` the figure was 3.48%; with `Cc1nc(CN2CCCN(C(=O)c3cnccn3)CC2)cs1`, -16.4%; with `CSc1ccccc1C(=O)Nc1ccc(OC2CCN(C)CC2)cc1`, 11.8%.
With `CN(C)c1cc(C2CCCN(S(=O)(=O)C3CCCC3)C2)ccn1` (stereo not drawn) the figure was 54.4%; with `O=C(Nc1nnc(C(F)F)s1)NC(CCO)c1cccs1` (stereo not drawn), 13.8%; with `CCc1cccc(N2CCC(NC(=O)c3cc[nH]n3)CC2)c1`, 77.3%.
To `c1cc(CN2CCCC2)cc(-n2ccnc2-c2ccncc2)c1` belongs 22.7%; to `Cc1c(C(=O)N(C)c2ccccc2)cccc1N(C)S(C)(=O)=O`, 22.07%.
For the molecule `COc1ccc(-c2nnc(SC(C)C(=O)NC(C)(C)C)[nH]2)c(OC)c1` (stereo not drawn), the INHIBITION amounted to 82.5%.
To `O=C(CN1CCN(CC(O)C2CC2)CC1)NCc1ccccc1Cl` (stereo not drawn) belongs 17.6%.
